Experimental data published in PubChem BioAssay AID588676 (Johns Hopkins Ion Channel Center, 2011).
About 3,900 (1.3%) of roughly 310,000 compounds were called active.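 Rule for the calls: active = calcium-response B-score plate-corrected more than 3 library SD below zero, starting fluorescence within 5 deviations, no agonist response on first addition; inactive = the rest.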 This excerpt belongs to a sample that is enriched for actives.

Biological target: Mas-related G-protein coupled receptor member X1 (Homo sapiens) (UniProt Q96LB2)
Sequence (Q96LB2 whole entry, looked up): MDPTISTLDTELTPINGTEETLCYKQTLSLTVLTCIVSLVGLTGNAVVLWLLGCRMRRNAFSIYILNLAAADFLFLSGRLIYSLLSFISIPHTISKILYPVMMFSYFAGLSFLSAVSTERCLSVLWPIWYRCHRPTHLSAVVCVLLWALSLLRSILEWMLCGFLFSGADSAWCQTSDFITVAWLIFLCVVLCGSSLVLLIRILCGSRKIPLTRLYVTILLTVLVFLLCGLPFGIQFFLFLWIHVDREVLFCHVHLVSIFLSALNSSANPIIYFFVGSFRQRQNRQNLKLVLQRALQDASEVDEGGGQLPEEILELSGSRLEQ
Experiment: blockade of BAM8-22-evoked MrgX1 calcium response – HEK293 cells, Fluo-4 calcium flux, primary screen (AID 588676);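 for B-score: peak minus trough fluorescence over baseline after final BAM8-22 challenge near maximal dose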
Conditions: Fluo-4, BAM8-22 antagonism, at 10 µM; stronger effect = lower value

Compound | B-score
COc1cc(SC#N)ccc1N=Cc1c(C)[nH]n(-c2ccc(C)cc2)c1=O | inactive
CC1CCC(NC(=O)CN(C)S(=O)(=O)c2ccc3c(c2)c(=O)n(C)c(=O)n3C)CC1 (centres undefined) | inactive
O=C(COc1ccccc1F)NC1CC1 | inactive
Cc1cccc(NC(=O)COc2ccc(Br)cc2C)n1 | inactive
O=C(CN1CCSCC1)N/N=C/c1ccc(Cl)cc1 | inactive
Cc1cc(C)cc(C(=O)OCC(=O)NCCNC(=O)COC(=O)c2cc(C)cc(C)c2)c1 | inactive
Cc1ccc(Cc2cnc(N)s2)o1 | -6.78 (active)
CCOC(=O)C1=C(O)/C(=C/c2cc(C)n(-c3ccccc3)c2C)N=C1C | -4.95 (active)
O=C(C[C@H]1C(=O)N(c2ccc(F)c(F)c2)C[C@@H]1Cc1ccccc1)Nc1ccccc1 | inactive
CC(=O)Nc1ccc(Oc2ccc3c(c2)C(=O)NC3=O)cc1 | inactive
O=C(O)CN1c2cccc3cccc(c23)S1(=O)=O | inactive
CCC1CCCCN1CCNC(=O)c1[nH]c(C)c(C(C)=O)c1C (centres undefined) | -5.1 (active)
Nc1[nH][nH]c(=O)c1N=Nc1ccc2c(c1)OCO2 | inactive
O=C(Nc1ncccc1O)c1ccc(S(=O)(=O)N2CCCCCC2)cc1 | inactive
Cc1cccc(OCC(=O)NC(=S)Nc2ccccc2N2CCOCC2)c1 | inactive
CCn1c(SCC(=O)Nc2cc(C)ccc2C)nnc1-c1cnccn1 | inactive
Cc1ccc(C(=O)C(C)OC(=O)Cc2n[nH]c(=O)c3ccccc23)cc1C (centres undefined) | inactive
Cc1ccc(-c2nn(C(C)(C)C)c3ncnc(N)c23)cc1 | -4.54 (active)
O=C(NCCCN1CCCC1=O)c1cccc(S(=O)(=O)NCc2ccccc2)c1 | inactive
COC(=O)c1cccnc1NC(=S)NC(C)C | inactive
O=C1CCCc2c1nc(-c1cccc(Cl)c1)n2O | -7.62 (active)
CCOC(=O)Cn1c(O)c(N=NC(=O)CNC(=O)Cc2ccccc2)c2ccccc21 | inactive
O=C(C1CCN(Cc2ccc(Cl)cc2)CC1)N1CCN(Cc2ccc3c(c2)OCO3)CC1 | inactive
Cc1ccc(C(=O)N/C(=C\c2ccco2)C(=O)NC2CCS(=O)(=O)C2)cc1 (centres undefined) | inactive
COc1ccc(/C=N/NC(=O)c2cc(-c3cccc(C)c3)nc3ccccc23)cc1O | inactive

Compound | B-score
CN(C)CCCn1c(=O)n(Cc2ccccc2)c(=O)c2c3c(sc21)CCCCC3 | inactive
CCOC(=O)c1c(N=CN(C)C)c(C#N)c2n1CCCC2 | inactive
CC(=O)OCCN(CCCn1c(-c2ccncc2)nc2ccccc21)c1nc(-c2ccc(C)cc2)cs1 | inactive
CCOc1ccc(C)cc1S(=O)(=O)NC1CCCCCC1 | inactive
Cc1nc(-c2ccc(F)cc2)c(CC(=O)N2CCN(S(=O)(=O)c3ccc(F)cc3)CC2)s1 | inactive
O=C(NCC1CCCO1)c1ccccc1-c1nc(-c2ccccc2Cl)no1 (centres undefined) | inactive
CCCn1nc2cc(C(=O)NCc3ccccc3)ccc2c1OCC | inactive
Cc1ccc(C(=O)COC(=O)CCN2C(=O)C3C4CC(C(Br)C4Br)C3C2=O)cc1 (centres undefined) | -9.31 (active)
CCn1c(COc2cccc(OC)c2)nnc1SCC(=O)N1CCOCC1 | inactive
COc1ccc(NC(=O)c2ccco2)cc1NC(=O)c1ccc(C#N)cc1F | inactive
Cc1cc(NC(=O)/C=C/C(=O)N(c2ccccc2C)C(C(=O)NC2CCCC2)c2ccc(F)cc2)no1 (centres undefined) | inactive
CCOc1ccc(C(=O)Nc2ccc(S(=O)(=O)Nc3cc(C)on3)cc2)cc1 | inactive
COc1ccc(CC(=O)NCc2nnc(SCC(=O)Nc3nccs3)n2C)cc1 | inactive
CCOC(=O)c1sc(NC(=O)COc2ncnc3ccccc23)c(C(=O)OCC)c1C | inactive
O=C(NCCCN1CCOCC1)c1ccc([N+](=O)[O-])cc1[N+](=O)[O-] | inactive
CC1CCC(NC(=O)C2c3ccccc3C(=O)N2Cc2ccc3c(c2)OCO3)CC1 (centres undefined) | inactive
O=[N+]([O-])c1ccc(N2CCN(S(=O)(=O)c3ccccc3)CC2)cc1N1CCc2ccccc2C1 | inactive
Cc1ccc2nc(-c3ccc(NC(=O)c4cccnc4)cc3)oc2c1 | -5.36 (active)
CCc1ccc(-c2cc3c(=O)n(CC(=O)NCCCN4CCN(Cc5ccccc5)CC4)nc(C)n3n2)cc1 | inactive
CCOc1ccc(CCNC(=O)COC(=O)c2ccc(F)c(S(=O)(=O)N3CCOCC3)c2)cc1OCC | -5.64 (active)
CCOC(=O)Cc1csc(NC(=O)COc2ccc3c(C)cc(=O)oc3c2)n1 | inactive
O=C(Nc1nnc(-c2ccccc2F)s1)c1ccccc1F | inactive
CCOC(=O)CSc1nc(C)c(Oc2ccc(Cl)cc2Cl)c(=O)[nH]1 | inactive
CCN(C(=O)CSc1nnc2ccccn12)C1CCS(=O)(=O)C1 (centres undefined) | -5.04 (active)
Cc1c(CCO)c(=O)[nH]n1C(=O)c1c(F)cccc1F | inactive

Compound | B-score
CCOc1ccc(CN2CCC(n3nccc3NC(=O)C3CC3)CC2)cc1CO | inactive
COc1ccc(C)cc1Nc1nc(C)nc2c1oc1ccccc12 | inactive
CC1CCN(S(=O)(=O)c2nnc(NC(=O)COc3ccccc3F)s2)CC1 | -4.6 (active)
Cc1cccc(-[n+]2c(-c3cccc(Br)c3)[nH]c3nc4ccccc4nc32)c1 | inactive
CN1C(CC(=O)Nc2ccc(Br)cc2)c2ccccc2CC1(C)C (centres undefined) | -5.82 (active)
Cc1nccn1CCC1CCCCN1C(=O)CCc1nnc(-c2ccsc2)o1 (centres undefined) | -4.86 (active)
O=[N+]([O-])c1cc(S(=O)(=O)CCCN2CCOCC2)ccc1F | -6.04 (active)
COc1cc(OC)c(OC)cc1/C=N/Nc1ncnc2c1[nH]c1ccc(C)cc12 | inactive
COc1cccc2cc(C(N)=O)/c(=N\NC(=O)c3ccccc3)oc12 | inactive
Clc1ccc(Nc2ccc3ccccc3n2)cc1 | inactive
CCOc1ccc(C(CC(=O)O)n2cnnn2)cc1OC (centres undefined) | inactive
CCC(=O)N(C)C(c1ccccc1Cl)c1nnnn1-c1c(C)cccc1C (centres undefined) | inactive
CNC(=S)N/N=C/c1ccc(OCc2ccccc2)c(Br)c1 | inactive
C/C(=N\NC(=O)Cc1ccc(Br)cc1)c1cccnc1 | inactive
CC(C)NC(=O)NNc1c(Cl)cncc1Cl | inactive
CN(C)c1ccc(-n2cccc2/C=N/n2cnnc2)cc1 | inactive
O=C(COc1coc(CN2CCN(c3ccccc3)CC2)cc1=O)Nc1ccccc1F | inactive
Cc1cccc(CSc2ccc(-c3cccs3)nn2)c1 | inactive
Cc1cc(C)c(S(=O)(=O)NCC2CCC(C(=O)NCc3ccc4c(c3)OCO4)CC2)c(C)c1 (centres undefined) | inactive
O=C(NCc1ccncc1)NC12CC3CC(CC(C3)C1)C2 | inactive
Cc1ccc(S(=O)(=O)n2cccc2CO)cc1 | inactive
O=C(Nc1ccc(Cl)cc1)Nc1ccc(Oc2cccnc2)nc1 | -7.03 (active)
Cc1ccc(S(=O)(=O)N2[C@@H](c3cccc(Cl)c3)C(C(=O)O)=CC[C@H]2c2ccc(Cl)c(Cl)c2)cc1 | -6.18 (active)
O=C(NC1CCN(Cc2ccccc2)CC1)c1cc(Br)c(Br)[nH]1 | inactive
CCOC(=O)Nc1ccc2c(c1)N(C(=O)CCN1CCN(CCO)CC1)c1ccccc1CC2 | -9.01 (active)

Compound | B-score
COc1cccc(OCCOc2cccc(/C=N/n3cnnc3)c2)c1 | inactive
CCOC(=O)C1CN(S(=O)(=O)c2ccc(OC)cc2)c2cc(Cl)ccc2O1 (centres undefined) | inactive
CCC(=O)NCc1cc(-c2nn(C)c(=O)c3ccccc23)ccc1OC | inactive
COCc1nnc(NC(=O)c2ccc3c(c2)OCO3)s1 | -5.8 (active)
O=C(CC1CCCCC1)NCc1ccc(F)cc1 | inactive
COc1ccc(NC(=S)N2N=CCC2c2ccccc2)cc1 (centres undefined) | -7.31 (active)
O=C(Nc1ccccc1Cl)N1CCN(c2ccc3nncn3n2)CC1 | -4.64 (active)
O=c1c(Cl)c(NCc2ccc(F)cc2Cl)cnn1C12CC3CC(CC(C3)C1)C2 | inactive
COC(=O)c1ccc2ccccc2c1OC1OC(CO)C(O)C(O)C1NC(C)=O (centres undefined) | inactive
COc1ccc(NC(=O)CCC(=O)N2CCN(S(=O)(=O)c3ccc(C)cc3)CC2)c(OC)c1 | inactive
CC(C)N(Cc1ccccc1)C(=O)COC(=O)c1ccccc1SCC(=O)N1CCCC1 | inactive
Cc1coc2c1c(C)cc1oc(=O)c(CC(=O)NCC(=O)N[C@H](C(=O)O)C(C)C)c(C)c12 | inactive
CC(C)(C)c1ccc(C(CC(=O)O)NS(=O)(=O)Cc2ccccc2)cc1 (centres undefined) | inactive
COc1ccc(/C=C2\SC(=S)N(CCC(=O)Nc3ccccn3)C2=O)cc1OC | inactive
C#CCOCCOCCOCCNc1nc(N2CCN(C(=O)CCCCCCCCCCNC(=O)[C@H]([C@@H](C)CC)n3cc(CCCCN=C(N)N)nn3)CC2)nc(N2CCN(C(=O)CCCCCCCCCCNC(=O)[C@H](CO)n3cc(CCCSC)nn3)CC2)n1 | inactive
Cc1ccc(C(=O)OC2=CC(=O)CC(C)(C)C2)cc1 | inactive
CN1CCN(c2ccccc2NC(=O)COc2ccc(C3CCCCC3)cc2)CC1 | inactive
O=C(NCc1ccc2c(c1)OCO2)c1sccc1Br | inactive
Cc1ccc(Nc2cc(C)nc3c(C)ccc([N+](=O)[O-])c23)cc1 | inactive
O=C(NN1C(=O)C2C3C=CC(C3)C2C1=O)c1ccco1 (centres undefined) | -9.57 (active)
O=C(NCCc1csc(-c2ccccc2)n1)c1ccccc1F | inactive
COc1cc(-c2c(-c3ccc4c(c3)OCO4)noc2C)ccc1F | inactive
Cc1cc(N2C(=O)C(O)=C(C(=O)c3ccc(C)o3)C2c2ccc(OCc3ccccc3)cc2)no1 (centres undefined) | inactive
Fc1ccc(-c2ccc(CNCc3ccccn3)o2)cc1Cl | inactive
